“And” between values parts separate entries of the source, which are not always exact repeats. Identical values can stand only once. Out of some 310,000 compounds screened, about 1,900 (0.61%) were called active. Inconclusive results (about 8%) are left out. Calls follow the shape of the full dose curve; tested in A549 cells. The full list was thinned out, with actives kept by preference. Some structures have more than one record in an assay (separate samples or runs), and their calls can disagree.
Experiment: qHTS for Stage-Specific Inhibitors of Vaccinia Orthopoxvirus: mCherry Reporter Primary qHTS; also: nearly all actives have a fitted effect of over 35% in size
Conditions: Vaccinia virus mCherry reporter infection, fluorescence; series mostly up to 36.5 µM; activity change, negative = inhibition: at the top concentration
% is scaled to controls: 0 for no effect and ±100 for the full control effect; potency is read from the fitted curve at half-maximal effect.

Structure (SMILES) | activity change, negative = inhibition | outcome | Potency
CCN(CC)S(=O)(=O)c1ccc(N2CCCC2)c(NC(=O)c2ccc([N+](=O)[O-])o2)c1 |  |  | 14.1 µM (active)
CCCCCCOc1ccc(OC(=O)c2cccnc2)cc1 |  |  | 10 µM (active)
COc1ccc2sc(-c3ccc(S(C)(=O)=O)cc3)c(C#Cc3cncn3C)c2c1 | -22.7% (inactive) |  | 
CCc1ccc2c(c1)NC(=O)C2(C)Cc1ccc(OC(F)(F)F)cc1 (configuration not stated) | 9.47% (inactive) |  | 
Cc1ccc(S(=O)(=O)N2CCN(c3ncnc4ccccc34)CC2)cc1 |  | inactive | 
COc1cccc(-c2nc(Nc3ccncc3)c3ccccc3n2)c1 | 11.8% (inactive) |  | 
C=C1C=C(C(F)F)n2ncc(C(=O)NCCc3ccccc3OC)c2N1 | -8.11% (inactive) |  | 
Cc1cccc(N2CCN(c3ccc(NC(=O)/C=C\C(=O)O)cc3)CC2)c1 | -0.733% (inactive) |  | 
CCCc1ccc(C(O)c2ncc(-c3cccc(OC)c3)[nH]2)cc1 (configuration not stated) | 3.12% (inactive) |  | 
O=C(CCCCCNC(=O)c1ccccc1)N/N=C/c1ccccc1 | -8.18% (inactive) |  | 
Cc1ccc(-c2ccnc(-n3ncc(C(=O)N(C)Cc4cccc5ncccc45)c3C3CC3)n2)o1 |  | inactive | 
Cc1ncc(CO)c(/C=N/NC(=O)c2cccc(S(=O)(=O)N3CCCC3)c2)c1O | -12.6% (inactive) |  | 
CCCc1ccc(-c2c(C)sc(NC(=O)c3ccnn3C)c2C#N)cc1 |  |  | 11.2 µM (active)
Cc1cc(C)nc(N/N=C/c2ccncc2)n1 | -2.46% (inactive) |  | 
CN(C)c1ccc(/C=C2\C=Cc3ccccc32)cc1Br | -17.2% (inactive) |  | 
Cc1cc(C)c2c(=O)n3c(nc2c1)C(CC(C)C)NC(=O)c1cc2ccccc2cc1-3 (configuration not stated) |  |  | 10 µM (active)
COc1c(O)ccc2c1CN1CCc3cc4c(cc3C1C2)OCO4 (configuration not stated) |  |  | 11.2 µM (active)
CC(OC(=O)c1ccc(Cl)cc1O)C(=O)NCCC1=CCCCC1 (configuration not stated) |  | inactive | 
COc1ccc(-c2ccc(C(=O)NC(C)C)c3occc23)c(C)c1 | 16.1% (inactive) |  | 
COC(=O)C1=CN(Cc2ccc(OC)c(OC)c2)C=C(C(=O)OC)C1c1cccs1 | -12.4% (inactive) |  | 
CC(C)C[C@@H]1Cc2[nH][nH]c(=O)c2[C@H](CCc2ccccc2)O1 | -12.1% (inactive) |  | 
OC(c1ccccc1)c1nc(-c2cnc3ccccc3c2)cs1 (configuration not stated) |  | inactive | 
CC(=O)c1ccc(Nc2nc(C(N)c3ccccc3Cl)cs2)cc1 (configuration not stated) |  | inactive | 
Nc1nc(SCc2ccc([N+](=O)[O-])cc2)c2ncn(C3OC(CO)C(O)C3O)c2n1 (configuration not stated) | -29.7% (inactive) |  | 
CC1(C)OC(=O)C2=C(C[C@@H](C3CC3)O[C@H]2CCc2cccc(Cl)c2)O1 | -11% (inactive) |  | 
COC(=O)c1ccc(NCc2cc(O)ccc2O)cc1 |  |  | 10 µM (active)

Structure (SMILES) | activity change, negative = inhibition | outcome | Potency
CCOC(=O)N/N=C/c1cccnc1 | -7.27% (inactive) |  | 
CN(C)S(=O)(=O)c1cccc(NC(=O)Cc2ccsc2)c1 |  |  | 12.6 µM (active)
C#CCNc1ccc(C(=O)OCC)cc1 | -9.77% (inactive) |  | 
Cc1nn(-c2ccccc2)c(C)c1NC(=O)CCl |  |  | 10 µM (active)
O=C1N=C(N2CCCC2)S/C1=C\c1cccc(Br)c1 |  | inactive | 
CCCn1c(=N)n(CC(=O)c2ccc(Cl)c(Cl)c2)c2ccccc21 | -14.5% (inactive) |  | 
Cc1cc(C)nc(N/N=C/c2c(C)oc3ccccc23)n1 | -27.7% (inactive) |  | 
CCOc1ccc(-n2c(O)c(/C=N/Nc3nc(C)cc(C)n3)c3ccccc3c2=O)cc1 | 3.78% (inactive) |  | 
c1ccc2c(c1)[I+]c1ccccc1-2 |  |  | inactive and 12.6 µM (active)
CCCCOc1ccc(C(=O)NO)cc1 | -10.8% (inactive) |  | 
O=C(C1CC(=O)N(c2ccc(F)cc2)C1)N1CCN(c2ccccc2)CC1 (configuration not stated) | 0.265% (inactive) |  | 
COc1ccc(-c2cc3nc(NCCOc4ccccc4)ccn3n2)cc1 | 18.9% (inactive) |  | 
OCC(O)C(O)C(O)C(O)C=Nc1ccc(/C=C/c2ccnc3ccccc23)cc1 (configuration not stated) | 12.1% (inactive) |  | 
CCN(CC)c1ccc(/C=C/c2c(C)cnc3ccc(C)cc23)cc1 | -7.34% (inactive) |  | 
CCc1nc2c(OCc3cccc(OC)c3)cccn2c1N(C)C(=O)C(C)C |  | inactive | 
CC1(C(=O)Nc2ccc3c(c2)OCCO3)CCN1C(=O)Cc1cc(F)ccc1F (configuration not stated) |  | inactive | 
COc1c(C)c2c(c(O)c1C/C=C(\C)CCC(=O)O)C(=O)OC2 |  |  | 5.62 µM (active) and 4.47 µM (active)
C/C(=N\NC(=O)Cc1ccc(Br)cc1)c1cccnc1 |  | inactive | 
Cc1ccccc1-c1nc(NC(C)C)nc2cc(-c3ccccc3)sc12 |  | inactive | 
O=C(CC(CC(=O)c1ccccc1)c1ccco1)c1ccccc1 |  | inactive | 
Cc1ccc(S(=O)(=O)N2CC3C(=O)C[C@@H](c4ccccc4Cl)N(S(=O)(=O)c4ccc(C)cc4)C3CC2c2ccccc2)cc1 (some centres not stated) | -0.55% (inactive) |  | 
O=C(NC1=CC(=O)c2ccccc2C1=O)c1ccccc1 |  |  | 7.94 µM (active)
O=C(COC(=O)COc1cc(Cl)c(Cl)cc1Cl)NC1CC1 | -2.27% (inactive) |  | 
COc1ccc(-c2nnc(SCc3cccnc3)o2)cc1 | -12.4% (inactive) |  | 
CN1CCN(c2ccc(NC(=O)c3ccccc3)cc2)CC1 | -13.3% (inactive) |  | 
CC(=O)N1Cc2cc(C(=O)NCc3cccc(F)c3)nc(-c3cccc(C4=CCCCC4)c3)c2[C@H]1CCO | 19.3% (inactive) |  | 

Structure (SMILES) | activity change, negative = inhibition | outcome | Potency
CC1(C(=O)NCC2CCOCC2)Cc2c(-c3cccc(C(N)=O)c3)ccnc2O1 (configuration not stated) | 5.59% (inactive) |  | 
CN(C(=N)N)c1ccc(/C=C2\C=Cc3ccccc32)cc1 |  | inactive | 
Fc1ccc(-c2nnc(CSc3nnc(-c4ccc5c(c4)OCO5)o3)o2)cc1 |  |  | 28.2 µM (active)
CCN1CCCC1CNC(=O)c1ccc2c(c1)NC(=O)/C(=C\c1ccccc1F)S2 (configuration not stated) |  | inactive | 
O=C(Cc1c(F)cccc1Cl)Nc1ncc([N+](=O)[O-])s1 | -7.45% (inactive) |  | 
NC(=O)Nc1ccc(/C=C/c2ccnc3ccccc23)cc1 | 21.3% (inactive) |  | 
O=C(Nc1cc(Br)ccc1F)c1nc[nH]c1C(=O)NCc1ccccc1 | -10.4% (inactive) |  | 
COc1cccc(/C=N/Nc2ncc(C(F)(F)F)cc2Cl)c1O |  |  | 11.2 µM (active)
Cc1ccsc1C(=O)N/N=C/c1ccc([N+](=O)[O-])cc1 | -19.9% (inactive) |  | 
CC(C)C[C@H]1CNC(=S)N1C[C@H]1CCCN1C[C@H](Cc1ccc(O)cc1)N1C[C@H](Cc2ccc(O)cc2)N(CC2CCCCC2)C1=S | -18.3% (inactive) |  | 
O=C(CCN1C(=O)/C(=C/c2cccs2)SC1=S)NNC(=O)c1cccc(O)c1 | -8.34% (inactive) |  | 
CC(=O)c1cccc(-c2cnc3c(NC=O)cc(-c4cccc(C(=O)N(C)C)c4)cn23)c1 | -29.9% (inactive) |  | 
COc1ccc(CNC(=O)C[C@H]2C[C@H](C(=O)N3CCOCC3)[C@@]3(CCC4CCCC4)c4[nH]c5ccc(Cl)cc5c4CCN3C2=O)cc1OC | -27.5% (inactive) |  | 
CC1(C)OC(=O)C2=C(C[C@@H](C3CCCCC3)O[C@@H]2c2ccc(Cl)cc2)O1 | 4.01% (inactive) |  | 
CN(C(=O)CN1CCN(c2cc(-c3ccc(OCc4ccccc4)cc3)ncn2)CC1)c1ccccc1 |  |  | 7.94 µM (active)
Cc1ccc(-n2c(SCC(=O)N3c4ccccc4Sc4ccccc43)nnc2-c2ccncc2)cc1 | -4.9% (inactive) |  | 
C(=Nc1ccc(/C=C/c2ccnc3ccccc23)cc1)c1cc2c3c(c1)CCCN3CCC2 | 12% (inactive) |  | 
Cc1ccc(-c2nnc(SCc3ccccc3C)o2)cc1 | 2.67% (inactive) |  | 
CC(=O)c1cccc(-c2cnc3c(NC=O)cc(-c4ccccc4Oc4ccccc4)cn23)c1 |  | inactive | 
Cc1ccc(C(O)c2ncc(-c3ccccc3F)[nH]2)cc1F (configuration not stated) | 5.43% (inactive) |  | 
CCOc1ccc(/C=N/NC(N)=S)cc1 |  |  | 1 µM (active)
c1cncc(CNCCc2c[nH]c3ccccc23)c1 | -26.3% (inactive) |  | 
Oc1ccc(N=Nc2nccs2)c(O)c1 |  |  | 3.98 µM (active)
CCOCCC(=O)Nc1ccc2c(c1)c(=O)n(C)n2-c1ccc2ccccc2c1 | -4.6% (inactive) |  | 
OC(CBr)C[n+]1cccc2cc(Br)ccc21 (configuration not stated) | -6.11% (inactive) |  | 
CC(C)Nc1nc(NCCOc2ccccc2Cl)c2sccc2n1 | -28.6% (inactive) |  | 

Structure (SMILES) | activity change, negative = inhibition | outcome | Potency
COc1cccc(C(=O)Nc2nc3ccc(S(C)(=O)=O)cc3s2)c1 | -13% (inactive) |  | 
O=C(Nc1ccccc1)c1ccc2c(c1)OCCCO2 | -14.5% (inactive) |  | 
CC(=O)Nc1cccc(-c2cc(NC(C)=O)c3ncc(-c4ccccc4)n3c2)c1 |  | inactive | 
C=CCC[C@H](Cc1ccc(F)cc1)C(=O)OC[C@@H](Cc1c[nH]c2ccccc12)NC(=O)[C@H](CC=C)CC(=O)N[C@H](CO)Cc1ccccc1 | -11% (inactive) |  | 
NC(=S)N/N=C/c1coc2cc(Cl)ccc2c1=O | -7.3% (inactive) |  | 
CCCCOCCCNC(=O)C[C@@H]1C[C@@]2(C(=O)OCC)CCCC=C2N(CCC2=CCCCC2)C1=O | -27.4% (inactive) |  | 
c1ccc(-c2nccc(-c3ccc(-n4cnc5ccccc54)cc3)n2)nc1 |  |  | 11.2 µM (active)
CCN(CC)C(=O)C(C)N1c2cccc3cccc(c23)S1(=O)=O (configuration not stated) |  | inactive | 
NC(=S)NN=Cc1ccc(OC(=O)COc2cc(Cl)c(Cl)cc2Cl)cn1 |  |  | 11.2 µM (active)
O=C(NNC(=O)c1ccccc1O)c1ccccc1O |  |  | 15.8 µM (active)
CN1CCN(c2ccc3c(c2)OC[C@H](Cc2ccccc2)NS3(=O)=O)CC1 | 32.8% (inactive) |  | 
CCNc1nc(NCC)nc(N/N=C/c2ccc(O)c(OC)c2)n1 |  | inactive | 
CCCC[C@@H]1CN=C(N)N1CCc1cc(C(F)(F)F)cc(C(F)(F)F)c1 |  |  | 11.2 µM (active)
COc1cc2nc(N3CCCN(C)CC3)nc(NC(C)C)c2cc1OC | -17.2% (inactive) |  | 
COc1ccc(C(C(=O)Nc2c(C)cccc2C)N2CCN(c3ccc(C)cc3)CC2)cc1 (configuration not stated) | -24.2% (inactive) |  | 
Cc1ccc(S(=O)(=O)N2C[C@H]3n4c(=O)ccc(=O)n4C[C@H](OC(=O)NC4CCCC4)[C@@]3(O)C2)cc1 | -13.2% (inactive) |  | 
Cc1cc(N/N=C\c2ccc(Br)cc2)nc(-n2nc(C)cc2C)n1 |  |  | 2.24 µM (active)
CCc1nc2c(OCc3ccccc3)cccn2c1N(C)C(=O)c1ccco1 | -10.6% (inactive) |  | 
CCOc1ccc(C(=O)NC(C(=O)NCc2ccccn2)C(C)C)cc1 (configuration not stated) | -1.03% (inactive) |  | 
Cn1nccc1CNC(=O)c1ccnn1C | -16.4% (inactive) |  | 
Cc1ccc(S(=O)(=O)N(CCc2ccccc2)c2ccc3c(c2)C2CC3CCN2C(=O)OCc2ccccc2)cc1 (configuration not stated) | -6.6% (inactive) |  | 
O=C(NC(c1ccc(Cl)cc1)c1cnccn1)C1CCN(Cc2ccc(Cl)cc2)CC1 (configuration not stated) | -18.8% (inactive) |  | 
O=C(c1ccccc1)N1CCN(c2cc(-c3ccccc3)nc3cc(-c4cccc(Cl)c4)nn23)CC1 | -23.1% (inactive) |  | 
COc1cccc(-c2cc3nc(NCc4ccccc4OC)n(C)c(=O)c3s2)c1 | -20.6% (inactive) |  | 

Reference: PubChem BioAssay AID720579 (National Center for Advancing Translational Sciences (NCATS), 2013)
